PLAP act – PLAP enzyme activators, biochemical, luminescence, HTS; Alkaline phosphatase, placental type (Homo sapiens), P05187; purified PLAP enzyme, luminescent substrate read-out; stronger effect = higher value; activation fold at 20 µM; actives 1.2% (n = 96,000); AID 696, 2007; in the data active = activation fold above about 2
Target sequence (P05187 whole entry, looked up): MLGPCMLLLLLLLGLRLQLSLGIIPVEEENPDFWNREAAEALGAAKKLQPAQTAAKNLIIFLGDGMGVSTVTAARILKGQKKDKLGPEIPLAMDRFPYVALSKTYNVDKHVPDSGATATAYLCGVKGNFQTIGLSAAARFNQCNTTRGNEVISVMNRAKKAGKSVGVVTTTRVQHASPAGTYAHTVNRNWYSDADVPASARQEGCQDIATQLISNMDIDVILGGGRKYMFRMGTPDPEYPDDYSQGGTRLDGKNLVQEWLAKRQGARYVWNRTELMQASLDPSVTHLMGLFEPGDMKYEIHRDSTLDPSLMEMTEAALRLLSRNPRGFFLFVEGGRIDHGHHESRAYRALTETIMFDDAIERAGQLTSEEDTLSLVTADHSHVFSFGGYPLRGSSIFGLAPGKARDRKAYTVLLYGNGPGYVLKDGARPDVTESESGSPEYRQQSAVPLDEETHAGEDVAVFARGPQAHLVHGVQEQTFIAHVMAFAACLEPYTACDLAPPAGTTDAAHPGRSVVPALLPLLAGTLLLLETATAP
TNFa cytotox – cytotoxicity in TNFa-stimulated HUVEC, primary screen, cytotoxicity control for VCAM1 expression modulator project, imaging, Hoechst nuclei count; HUVEC TNFalpha-stimulated, Hoechst cell count; cell count reduction, % at 2 µM; actives 0.17% (n = 93,000);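 active = cell count reduction exceeding the screen mean by over 5 SD, scaled to untreated wells per plate, cut at about 78% in these data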;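 also: cells counted after 24 h of TNF alpha exposure following the 1 h pretreatment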
cytoskel mod – modifiers of F-actin cytoskeleton organization, primary screen, imaging, HUVEC, phalloidin staining, high-content imaging | actives 0.18% (n = 91,000) | AID 836, 2007 | HUVEC TNFa F-actin phalloidin imaging | inhibition, % at 2 µM;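 active = inhibition above the batch mean plus 3 SD and confirmed as a hit by visual image inspection, cut at about 30% in these data, passing the limit was not always enough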
VCAM1 TNFa inh – inhibitors of TNFa-induced VCAM1 expression, primary screen, imaging, HUVEC, TNFa stimulus, immunofluorescence; AID 802, 2007; actives 0.48% (n = 95,000); inhibition, % at 2 µM; HUVEC TNFa-induced VCAM-1 immunofluorescence, high-content imaging;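 active = inhibition above the batch mean plus 3 SD, with images confirmed as a hit by eye, cut at about 37% in these data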;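 also: 0% = TNF-stimulated DMSO wells and 100% = unstimulated control wells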
E-sel TNF inh – E-selectin induction blockers in HUVEC – imaging, immunofluorescence, high content, primary screen. HUVEC TNFa-induced E-selectin immunofluorescence. inhibition, % at 2 µM. actives 0.71% (n = 120,000). AID 1246, 2008;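 active = inhibition above the batch mean plus 3 SD, and confirmed as a hit on visual image review, cut at about 43% in these data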;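 also: 0% = TNF-stimulated DMSO wells and 100% = unstimulated control wells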
Active calls of the source: *; x = not tested or not shown. In the library only some 2% were active in any assay of this set; here they are far more common.

SMILES	PLAP act	TNFa cytotox	cytoskel mod	VCAM1 TNFa inh	E-sel TNF inh
CC(=O)c1cccc(NS(=O)(=O)c2c(C)noc2C)c1	1.1	-45	60*	15	x
Cc1ccn2cc(CNS(=O)(=O)c3ccc(Cl)s3)nc2c1	2.1*	-6	-4	-5	x
Cc1[nH]n(-c2ccc([N+](=O)[O-])cc2)c(=O)c1N=Nc1nc2ccccc2s1	x	-4	6	52*	19
COc1ccc(S(=O)(=O)N2CCCC2C(=O)Nc2ccc(C)cc2)cc1 (centres undefined)	1.5	6	1	97*	-9
CCc1n[nH]c2c1C(=O)CC(C)(C)C2	1	-11	2	6	54*
Cc1cc(Nc2ccc(C(C)C)cc2)n2ncnc2n1	1.7	x	x	x	-16
CCN(CC)c1ccc(/C=C/c2nc3ccccc3s2)cc1	1	-15	-2	1	13
Cc1cnn(CCC(=O)NNC(=S)Nc2ccc(F)cc2)c1	2.3*	-18	-7	18	-10
Cc1cc(SCC(=O)c2cccs2)nc2ccccc12	x	x	x	x	75*
O=C(CCN(NC(=O)c1ccccc1)C1=NS(=O)(=O)c2ccccc21)NC1CCCCC1	x	x	x	x	-12
CC(=O)c1cccc(NC(=O)C(=O)c2cn(CC(=O)N3CCCCC3)c3ccccc23)c1	x	x	x	x	1
COc1ccc(S(=O)(=O)NCc2csc(-c3cccnc3)n2)cc1	0.9	-23	-3	-1	70*
CSc1cccc(NC(=O)C2CCN(S(=O)(=O)c3ccc(F)cc3)CC2)c1	1.3	-13	5	26	-11
CCOc1ccc(NS(=O)(=O)c2cc(Cl)ccc2OC)cc1	1.1	-4	3	11	-2
c1cncc(-c2nnc(-c3ccco3)o2)c1	0.9	7	-3	1	-1
Cc1cccc(NC(=O)Nc2ccc(C#N)cc2)n1	1	x	x	x	55*
CCOC(=S)SCC(=O)N1CCc2cc(OC)ccc2C1C1C(=O)CCCC1=O (centres undefined)	x	x	x	x	7
O=C(c1ncn[nH]1)N1CCN(c2nc(-c3ccccc3)cs2)CC1	2.6*	-15	-5	7	11
Cc1nc(C#N)c(N/N=C/c2c(F)cccc2Cl)o1	x	x	x	x	0
O=c1[nH]c(-c2ccccn2)nc2ccccc12	2.4*	-22	12	13	2
COc1ccc(S(=O)(=O)Nc2ccc(C)cc2)cc1N(C)S(=O)(=O)c1ccc(Cl)cc1	1.2	7	-8	-3	100*
COc1ccc(OC)c(C2C3=C(COC3=O)Nc3cc4c(cc32)OCO4)c1 (centres undefined)	0.9	76	16	96*	0
Cc1cc(=O)oc2cc(OCC(=O)OCC(=O)NCc3ccc4c(c3)OCO4)ccc12	1	-7	8	-9	71*
COc1cccc(/C=N\NC(=O)C2C(=O)NCC2c2ccccc2)c1O (centres undefined)	2.5*	36	-12	-48	15
COc1ccc(NC(=O)Cn2nnc(-c3ccccc3NC(=O)c3cccs3)n2)cc1	1.1	-12	-6	-3	7
SMILES	PLAP act	TNFa cytotox	cytoskel mod	VCAM1 TNFa inh	E-sel TNF inh
Cc1nc(Nc2nc3ccccc3o2)nc2c1CCC2	2.7*	-12	7	-6	-14
Cc1c(N=C/C=C2\N(C)c3ccccc3C2(C)C)c(=O)n(-c2ccccc2)n1C	1	-3	6	18	63*
CCOc1ccccc1NC(=S)NCC1CCCO1 (centres undefined)	x	x	x	x	52
CC(C)CC(NS(=O)(=O)c1ccc2c(c1)oc(=O)n2C)C(=O)N1CC=C(c2ccccc2)CC1 (centres undefined)	2.5*	-25	0	16	-4
CN(CC(=O)NC(=O)NCc1ccco1)Cc1nc2ccccc2c(=O)[nH]1	2.3*	x	x	x	6
CN1CCN(C(c2cccnc2)c2ccc3cccnc3c2O)CC1 (centres undefined)	2.5*	-14	-8	-14	x
Fc1cccc2sc(Nc3nc4ccccc4s3)nc12	x	x	x	x	17
Cn1c(CCNC(=O)C2CCCCC2)nc2cc(NC(=O)c3cccs3)ccc21	x	x	x	x	63*
CN(C)S(=O)(=O)c1cc(NC(=O)COC(=O)c2ccc3c(c2)OCO3)ccc1Cl	x	x	x	x	5
